According to PubChem BioAssay AID652115 (Broad Institute, 2013):
Where “and” joins values, the source holds several entries; their conditions need not be identical. Equal values may be shown once. The whole screen tested about 330,000 compounds, of which about 3,800 (1.2%) were called active. This is one part of a sample in which actives are shown more often than they occur. Cut-off read from the data, not from the text of the source: active = inhibition above about 15%; inconclusive = no clear call, values can overlap the other calls; inactive = below that.

The molecules below were run against NAD-dependent protein deacylase sirtuin-5, mitochondrial (Homo sapiens) (UniProt Q9NXA8) (assay: blockers of sirtuin-5 deacylase activity – biochemical, fluorescence imaging, single point, set 5, primary screen (AID 652115)). Conditions: Purified SirT5, succinyl-peptide AMC, trypsin-coupled fluorescence; at 15 µM; active compounds read high.
Chain of NAD-dependent protein deacylase sirtuin-5, mitochondrial (Homo sapiens) (Q9NXA8 whole entry, looked up): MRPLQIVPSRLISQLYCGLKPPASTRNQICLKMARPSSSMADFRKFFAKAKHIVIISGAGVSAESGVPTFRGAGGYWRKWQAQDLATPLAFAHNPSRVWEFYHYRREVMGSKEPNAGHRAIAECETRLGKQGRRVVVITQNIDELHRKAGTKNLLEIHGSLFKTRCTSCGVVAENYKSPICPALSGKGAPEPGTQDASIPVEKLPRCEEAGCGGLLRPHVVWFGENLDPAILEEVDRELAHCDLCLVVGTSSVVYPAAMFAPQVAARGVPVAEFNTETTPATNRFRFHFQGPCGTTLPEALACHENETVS

inhibition, active:
COC(=O)C1=C(C)N(C)C(=O)NC1c1ccc([N+](=O)[O-])o1 (stereo unspecified) 17.2%
C(=N\Nc1ccc2ccccc2n1)/c1ccc2c(c1)OCO2 15.4%
COC(=O)c1ccc([C@@H](O)[C@H](C)C(=O)CC(=O)OC(C)(C)C)cc1 37.8%
Nc1nc2c(ncn2[C@@H]2O[C@H](CNCc3ccc(OCCCN4CCOCC4)cc3)[C@@H](O)[C@H]2O)c(=O)[nH]1 22.3%
COC(=O)COc1cccc2c(=O)n(CC(=O)NCCc3ccc(OC)c(OC)c3)ccc12 15.1%
C[C@@H]1CN([C@@H](C)CO)S(=O)(=O)c2ccc(C#Cc3ccc(F)cc3)cc2O[C@@H]1CN(C)CC1CC1 15.1%
C[C@H](CO)N1C[C@H](C)[C@@H](CN(C)C(=O)NC2CCCCC2)Oc2c(NC(=O)Nc3ccc(F)cc3)cccc2C1=O 103%
COc1ccccc1S(=O)(=O)N(C)C[C@H]1Oc2cc(C#CCC3CCCC3)ccc2S(=O)(=O)N([C@@H](C)CO)C[C@H]1C 16.1%
CCc1nnc(NC(=O)CCC(=O)N2CCN(c3cc(C)ccc3C)CC2)s1 18.5%
CN(CCO)c1ccc(/C=N/Nc2nncc3ccccc23)cc1 25%
COC(OC)c1ccnc(SCc2ccccc2Cl)n1 65.6%
Cc1ccc(S(=O)(=O)N(C)C[C@@H]2OCCCC[C@@H](C)Oc3ccc(NS(=O)(=O)c4ccc(F)cc4)cc3C(=O)N([C@H](C)CO)C[C@H]2C)cc1 19.9%
Cc1ccc(NC2=C(Cl)C(=O)OC2OC(=O)c2ccccc2C)cc1 (stereo unspecified) 17.3%
COc1ccc(CN(C)C[C@H]2Oc3c(NS(=O)(=O)c4ccccc4)cccc3C(=O)N([C@@H](C)CO)C[C@H]2C)cc1 26.9%
COc1ccc(Cl)cc1NC(=O)COC(=O)c1ccc(Br)o1 21%
O=C(CCN1C(=O)C2C3C=CC(C3)C2C1=O)Oc1ccc2ccccc2c1 (stereo unspecified) 19.8%

inhibition, inactive:
C=CCN1C(=O)C2(OCCCO2)c2cccc(Cl)c21 -2.09%
CCCNC(=O)CCc1c(C)nc2c(c(C)nn2-c2ccccc2)c1C -2.55%
CCCNC(=O)C[C@H]1CC[C@@H]2[C@H](COC[C@H](O)CN2CC2CCCCC2)O1 -1.9%
COCC(=O)N1[C@H](CO)[C@@H](c2ccccc2)[C@H]1CN(C)C(=O)c1ccncc1 3.21%
C[C@@H](NC(=O)C[C@H]1C[C@H]2c3cc(NC(=O)Nc4ccccc4F)ccc3O[C@H]2[C@@H](CO)O1)c1ccccc1 2.15%
C[C@H](CO)N1C[C@H](C)[C@@H](CN(C)CC2CCOCC2)Oc2ncc(C#Cc3ccc(F)cc3)cc2C1=O -1.14%
COc1ccc(S(=O)(=O)N(C)C[C@@H]2OCCCC[C@@H](C)Oc3ccc(NS(=O)(=O)c4ccccc4)cc3C(=O)N([C@@H](C)CO)C[C@H]2C)cc1 4.81%
C[C@@H]1CCCCO[C@H](CN(C)S(=O)(=O)c2cn(C)cn2)[C@@H](C)CN([C@@H](C)CO)C(=O)c2cc(NC(=O)c3ccncc3)ccc2O1 0.794%
CCCN(C)C[C@H]1Oc2ncc(C#CCOC)cc2C(=O)N([C@@H](C)CO)C[C@H]1C 0.664%
CC(=O)c1ccc(NC(=O)Cn2c(=O)oc3ccccc32)cc1 -1.5%
CCC(=O)N1CC(=O)N2[C@@H](CO)[C@@H](c3ccc(C#CC4CCCC4)cc3)[C@@H]2C1 -0.876%
N#C[C@@H]1[C@@H](c2ccccc2C2=CCCC2)[C@H](CO)N1C(=O)NC1CCCC1 1.76%
COc1ccc2c3c([nH]c2c1)[C@H](CO)N(Cc1ccccc1)CC31CCN(C(=O)c2ccccn2)CC1 -0.283%
COc1ccc2c3c(n(C)c2c1)[C@H](CO)N(C(C)=O)CC31CN(C(=O)c2cnccn2)C1 -3.27%
COc1ccccc1-c1nnc(NC(=O)c2cccc(N3C(=O)CCC3=O)c2)o1 1.38%
C[C@H]1CN([C@@H](C)CO)C(=O)c2cc(C#CC3CCCC3)cnc2O[C@H]1CN(C)C(=O)c1ccncc1 5.96%
CC1COc2ccccc2N1C(=O)c1cccnc1Cl (stereo unspecified) -1.34%
CCOc1ccccc1Nc1ccc(C(=O)O)cc1[N+](=O)[O-] -0.287%
O=C(CSc1nc2ccccc2c(=O)[nH]1)Nc1nc(-c2ccc(Br)cc2)cs1 -5.37%
CO[C@H]1CN(C)C(=O)c2cc(NC(=O)Nc3ccccc3F)ccc2OC[C@H](C)N(C)C[C@H]1C -12%
Cc1cc(=O)[nH]c(N/N=C/c2ccc3c(c2)OCCO3)n1 2.57%
CCNC(=O)C[C@@H]1CC[C@H]2[C@@H](COC[C@@H](O)CN2C(=O)c2cc(Cl)cc(Cl)c2)O1 -2.11%
Cn1nnnc1SCC(=O)Nc1sccc1C(N)=O -1.15%
C/C(=N\Nc1nncc2ccccc12)c1ccc(Cl)c([N+](=O)[O-])c1 2.12%
CN(Cc1ccccc1F)C[C@H]1[C@@H](c2ccccc2)[C@@H](CO)N1S(C)(=O)=O 0.402%
COc1ccc2c3c(n(C)c2c1)[C@@H](CO)N(CC1CC1)CC31CCN(C(=O)c2ccc3c(c2)OCO3)CC1 3.18%
Cc1ccc(SCCC(=O)Nc2cc(C)on2)cc1 -2.48%
Cc1cccnc1C(NC(=O)C1CCN(Cc2ccc(Cl)c(Cl)c2)CC1)c1ccc(Cl)cc1 (stereo unspecified) 0.115%
C[C@H]1CCCCO[C@@H](CN(C)Cc2ccccc2)[C@@H](C)CN([C@@H](C)CO)C(=O)c2cc(NC(=O)Cc3ccccc3)ccc2O1 2.55%
C[C@H](CO)N1C[C@H](C)[C@H](CN(C)C(=O)Nc2ccc(F)cc2)OCCCC[C@H](C)Oc2ccc(NC(=O)CCC(F)(F)F)cc2C1=O -0.898%
CN(C)Cc1cn(CC[C@H]2CC[C@H](NS(=O)(=O)c3ccccc3)[C@@H](CO)O2)nn1 -3.23%
CO[C@@H]1CN(C)C(=O)c2ccc(NC(=O)c3cccc(Oc4ccccc4)c3)cc2OC[C@H](C)NC[C@@H]1C 0.913%
Cc1scc(C(=O)NNC(=S)NCc2ccccc2)c1C -0.205%
C[C@H](CO)N1C[C@H](C)[C@H](CN(C)C(=O)CCC(F)(F)F)OCCCC[C@H](C)Oc2ccc(NS(=O)(=O)c3ccc(F)cc3)cc2C1=O 6.37%
Cn1cnc(S(=O)(=O)N2C[C@H](O)COC[C@@H]3O[C@H](CC(=O)NC4Cc5ccccc5C4)CC[C@H]32)c1 1.91%
CO[C@@H]1CC[C@@H]2CCOc3c(C#N)cccc3C(=O)N(C)C[C@@H](C)C(=O)N(C)C[C@@H]1O2 0.964%
O=C(C[C@@H]1C[C@H]2c3cc(NS(=O)(=O)c4ccc(F)cc4)ccc3O[C@H]2[C@@H](CO)O1)NCc1ccccc1F 2.14%
Cc1ccc(S(=O)(=O)Nc2ccc3c(c2)C(=O)N([C@H](C)CO)C[C@H](C)[C@H](CN(C)S(=O)(=O)c2ccc(F)cc2)OCCCC[C@@H](C)O3)cc1 4.66%
C[C@H]1CN([C@@H](C)CO)C(=O)Cc2cc(NS(=O)(=O)c3ccccc3)ccc2O[C@@H]1CN(C)Cc1ccc(C(=O)Nc2ccccc2N)cc1 -3.96%
COc1ccc(CNC(=O)COC(=O)c2ccc(C)c(S(=O)(=O)N3CCOCC3)c2)cc1OC -1.07%
O=C(Cc1ccccc1)N1C[C@H]2[C@@H](c3ccccc31)[C@H](CO)N2C(=O)c1ccc(F)cc1 0.689%
COc1cc(C2C(C(=O)c3ccco3)=C(O)C(=O)N2c2cc(C)on2)ccc1OCc1ccccc1 (stereo unspecified) -4.04%
COc1ccc(CN(C)C[C@@H]2OCCCC[C@@H](C)Oc3ccc(NC(=O)Nc4ccc(C(F)(F)F)cc4)cc3C(=O)N([C@H](C)CO)C[C@H]2C)cc1 6.39%
O=C(Nc1ccncc1)c1ccc([N+](=O)[O-])cc1Cl -1.67%
Cc1cccc(OC(=O)c2sc3ncn(C)c(=O)c3c2C)c1 6.38%
O=C(Nc1nnc(C2CC2)s1)c1cc(Cl)sc1Cl -1.4%
C[C@H](CO)N1C[C@H](C)[C@@H](CN(C)S(C)(=O)=O)OCCCC[C@H](C)Oc2ccc(NC(=O)Nc3cccc4ccccc34)cc2C1=O -3.3%
C[C@H]1CN([C@@H](C)CO)S(=O)(=O)c2ccc(C#Cc3ccncc3)cc2O[C@@H]1CN(C)C(=O)Nc1ccc2c(c1)OCO2 4.3%
CCCNC(=O)N1[C@@H]2c3ccc(-c4ccccc4OC)c(=O)n3C[C@H]1[C@H](CO)[C@H]2C(=O)N(C)C -22.3%
Cn1cnc(CCNC(=O)C[C@H]2CC[C@@H]3[C@H](COC[C@@H](O)CN3C(=O)Nc3ccc(Cl)cc3)O2)c1 3.58%
O=C(c1cccnc1)N1CC2(C1)[C@@H](c1ccccc1)[C@H](CO)N2C(=O)C1CCC1 -1.71%
Nc1nnc(SCC(=O)NCC(=O)Nc2ccc(F)c(F)c2F)s1 0.518%
C[C@H](CO)N1C[C@H](C)[C@H](CN(C)Cc2ccc(C(=O)Nc3ccccc3N)cc2)Oc2c(NC(=O)Nc3ccccc3)cccc2C1=O -0.83%
CC(C)NC(=O)Nc1ccc2c(c1)C(=O)N([C@H](C)CO)C[C@H](C)[C@@H](CN(C)Cc1ccc(C(F)(F)F)cc1)OCCCC[C@@H](C)O2 0.221% and 2.28%
C[C@@H]1CN([C@@H](C)CO)S(=O)(=O)c2ccc(/C=C/c3ccccc3)cc2O[C@H]1CN(C)Cc1cccnc1 5.97%
